Molecules are shown by their SMILES. Compounds without any hit were thinned out: in the full panel of roughly 83,000, 20% have a hit.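 Growth was measured after 48 h exposure to one concentration of compound in 96-well plates. Values under 10 count as active.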 Calls of active or inactive are those of the source.

The assay relates to MDA-MB-468 breast. Description: NCI-60 one-dose screen, 48 h (100 = growth as untreated, 0 = no growth, -100 = all killed). Conditions: 10 µM unless noted.
Consider `Cc1nc2sc(C(=O)Nc3cccc4c3OCCO4)c(N)c2cc1C(C)O` (centres undefined), for which the growth was 3.42% (active).
With `CN1C[C@@H](c2ccc(Cl)cc2)[C@]2(NC(=S)N(c3ccccc3)C2=O)[C@@]12C(=O)NC1C=CC(Br)=C[C@H]12` (some centres undefined), the growth was 67.7% (inactive).
Regarding `Cc1cnc(N)s1`, the growth was 102% (inactive).
Next, `CCOC(=O)c1ccc2c(c1)nc(/C=C/c1ccc(Cl)cc1)n2-c1cc(C(C)(C)C)[nH]n1`: 58.8% (inactive).
